# Only some compounds are listed: those with a hit (about 0.97% of all), similar ones and a draw of the others.
# S1P4 antag: human S1P4 receptor antagonism | S1P4-expressing cells, antagonist mode, reporter read-out | inhibition, % at 4.98 µM | actives 0.26% (n = 220,000) | AID 1510; in the data active = inhibition above about 29%;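 note: 0% = wells stimulated with agonist and 100% = vehicle wells without agonist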
# Hsp70 act: switches on Hsp70 transcription; actives 0.04% (n = 200,000); AID 1203; activation, % at 10 µM; HeLa Hsp70 promoter luciferase reporter, luminescence; scaled: vehicle 0, proteasome-inhibitor control 100%;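 active = activation above the mean across all tested compounds plus 3 SD, cutoff set per campaign, cut at about 5.5% in these data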;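 note: 100% = MG132 at 30 µM as the positive control and 0% = DMSO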
# S1P3 antag: S1P3 (human) receptor antagonism | Q99500 | CHO S1P3 NFAT-BLA reporter, FRET fluorescence, antagonist mode | inhibition, % at 4.98 µM | actives 0.27% (n = 170,000);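 active = inhibition above the plate cutoff, the mean inhibition of test wells on that plate plus 3 SD, cut at about 28% in these data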;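 note: cells challenged with S1P at its EC80 of 0.8 µM; blue over green emission ratio from cleaved BLA substrate after 4 h stimulation; 0% = S1P-stimulated wells and 100% = unstimulated DMSO-only wells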
# Target sequence (Q99500 whole entry, looked up): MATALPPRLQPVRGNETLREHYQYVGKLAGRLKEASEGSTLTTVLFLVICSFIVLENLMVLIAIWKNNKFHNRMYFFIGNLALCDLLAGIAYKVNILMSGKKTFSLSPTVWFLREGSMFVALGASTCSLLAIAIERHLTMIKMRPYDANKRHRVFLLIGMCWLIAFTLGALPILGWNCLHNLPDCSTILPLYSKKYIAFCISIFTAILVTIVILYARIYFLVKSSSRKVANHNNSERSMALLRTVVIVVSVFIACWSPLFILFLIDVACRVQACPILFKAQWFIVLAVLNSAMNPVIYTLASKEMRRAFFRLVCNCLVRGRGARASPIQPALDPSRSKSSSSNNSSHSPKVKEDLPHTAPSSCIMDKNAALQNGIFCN
# AI-2 QS modul: modulates the Vibrio harveyi AI-2 quorum sensing system; Vibrio harveyi JMH597 AI-2 luminescence/OD600 ratio, 9 h; hits give low values; strain lacks LuxN and CqsS sensors; 0 = neutral-control median; activity change, % at 7.5 µM; actives 0.4% (n = 300,000); in the data active = activity change below about -75%, passing the limit was not always enough; inconclusive = no clear call, values can overlap the other calls;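 note: luminescence divided by OD600 gain over 9 h not by final OD600 alone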
# S1P4 agonist: activates the human S1P4 receptor; O95977; S1P4-expressing cell line, agonist reporter assay; activation, % at 4.98 µM; actives 0.35% (n = 220,000); in the data active = activation above about 11%;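 note: 0% = DMSO vehicle and 100% = reference agonist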
# JMH597 growth: retest: inhibitors of Vibrio harveyi JMH597 growth | shares compounds with AI-2 QS modul | OD600 absorbance, 9 h; lacks LuxN and CqsS sensors | growth inhibition, % at 7.5 µM | actives 1% (n = 750) | AID 2726;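 active = every replicate shows growth inhibition above 50%; inconclusive = at least half, but not all, replicates pass that cutoff; inactive = fewer than half of replicates pass it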
# BB721 const-QS lum: retest counter-screen: luminescence loss in constitutive-on quorum sensing strain BB721; shares compounds with AI-2 QS modul; Vibrio harveyi BB721 luminescence, 9 h; inhibition, % at 7.5 µM; actives 95% (n = 750); AID 2727;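 active = inhibition above about 80% in every replicate, not just on average, limit read from the data; inconclusive = at least half of replicates past the limit, but not all; inactive = fewer than half of replicates past the limit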
# BB721 growth rt: retest: inhibitors of Vibrio harveyi BB721 growth; shares compounds with AI-2 QS modul; OD600 absorbance, 9 h; growth inhibition, % at 7.5 µM; actives 3% (n = 750); AID 2728;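 active = every replicate shows growth inhibition above 50%; inconclusive = at least half but not all replicates above 50% inhibition; inactive = under half of replicates above 50% inhibition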
# AI-2 QS JMH597: Vibrio harveyi AI-2 signaling luminescence modulation – JMH597 strain, confirmation. inhibition, % at 7.5 µM. Vibrio harveyi JMH597 AI-2 quorum sensing luminescence, 9 h; luxN and CqsS knockout, AI-2 only. shares compounds with AI-2 QS modul. AID 2736. actives 97% (n = 750);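 active = every replicate shows more than 75% inhibition of signal versus neutral control wells; inconclusive = half to three quarters of replicates exceed 75% inhibition; inactive = fewer than half of replicates exceed 75% inhibition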
# An asterisk follows results filed as active; ? = inconclusive; · = not tested or not shown.
SMILES,S1P4 antag,Hsp70 act,S1P3 antag,AI-2 QS modul,S1P4 agonist,JMH597 growth,BB721 const-QS lum,BB721 growth rt,AI-2 QS JMH597
CCCSC1=C(C#N)C(c2ccccc2C)CC(=O)N1 (stereo not drawn),-12.5,0.4,15.3,21.5,0.7,·,·,·,·
COc1ccc(CNC(=S)Nc2ccc(F)c(Cl)c2)cc1,-18.1,-0.5,-4.4,-84.1*,-0.2,8.0,92.3*,21.0,92.0*
COC(=O)c1ccc(NC(=O)CN2C(=O)c3ccccc3S2(=O)=O)cc1,·,·,·,-89.9*,·,16.9,96.1*,4.3,97.0*
N#Cc1nc(-c2ccc(F)cc2)oc1NCc1ccccc1,-20.0,0.1,-13.6,-96.1*,1.0,20.4,95.0*,15.1,96.9*
Cc1ccc(S(=O)(=O)/N=c2\sccn2C)cc1,-12.6,-0.5,·,13.9,-0.1,·,·,·,·
COCCN(C(=O)COC(=O)CCCOc1ccc(OC)cc1)c1c(N)n(Cc2ccccc2)c(=O)[nH]c1=O,·,·,·,25.3,·,·,·,·,·
CC1(C)SC[C@H](C(=O)Nc2cccc(Cl)c2)N1C=O,-4.9,·,-6.3,-93.3*,0.1,-18.8,98.4*,-34.6,98.8*
Cc1nc2cc(C(=O)O)ccc2n1-c1ccccc1,-22.4,-0.1,4.7,8.9,-0.1,·,·,·,·
Cc1ccc(O)c(NC(=O)CCC2CCCCC2)c1,18.3,0.9,-1.8,-83.7*,1.4,17.2,93.2*,16.8,95.3*
NS(=O)(=O)c1ccc(N2N=C(c3ccccc3)CC2c2cccc(F)c2)cc1 (stereo not drawn),-13.8,-0.7,-11.1,38.7,10.8,·,·,·,·
Cc1ccc(CNc2oc(-c3cccs3)nc2C#N)cc1,0.1,-0.1,-0.5,-94.3*,5.0,29.7,96.9*,?,98.3*
COC(=O)c1cn(C(=O)c2cccc(Br)c2)c2ccccc12,·,·,·,9.7,·,·,·,·,·
O=C(CCN1C(=O)CSC1=O)Nc1ccc(Br)cc1,-19.4,-0.2,·,-79.5*,0.2,13.2,13.0,9.2,9.0
O=C(Nc1ccc(S(=O)(=O)N2CCCC2)cc1)Nc1ccc(F)cc1F,·,·,·,-95.6*,·,1.6,98.1*,1.5,99.2*
COc1ccc(CC(=O)Nc2ccc(C(N)=O)cc2)cc1,-22.1,·,-3.4,?,1.2,1.5,85.0*,-6.6,88.8*
N#Cc1nc(-c2cccs2)oc1NCc1ccc(Cl)cc1,-14.4,-0.3,11.2,-86.6*,3.4,93.2*,91.7*,102.4*,96.0*

# Screening data from PubChem.
